Only a selection was taken, and hits are over-represented in it overall.
TbREL1 inh: TbREL1 inhibition, primary screen | inhibition, % at 9.66 µM | TbREL1 RNA ligation, FRET fluorescence | P86926 | actives 0.49% (n = 89,000);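 active = inhibition above the mean inhibition across all screened compounds plus 3 SD, cut at about 11% in these data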
Target sequence (P86926 whole entry, looked up): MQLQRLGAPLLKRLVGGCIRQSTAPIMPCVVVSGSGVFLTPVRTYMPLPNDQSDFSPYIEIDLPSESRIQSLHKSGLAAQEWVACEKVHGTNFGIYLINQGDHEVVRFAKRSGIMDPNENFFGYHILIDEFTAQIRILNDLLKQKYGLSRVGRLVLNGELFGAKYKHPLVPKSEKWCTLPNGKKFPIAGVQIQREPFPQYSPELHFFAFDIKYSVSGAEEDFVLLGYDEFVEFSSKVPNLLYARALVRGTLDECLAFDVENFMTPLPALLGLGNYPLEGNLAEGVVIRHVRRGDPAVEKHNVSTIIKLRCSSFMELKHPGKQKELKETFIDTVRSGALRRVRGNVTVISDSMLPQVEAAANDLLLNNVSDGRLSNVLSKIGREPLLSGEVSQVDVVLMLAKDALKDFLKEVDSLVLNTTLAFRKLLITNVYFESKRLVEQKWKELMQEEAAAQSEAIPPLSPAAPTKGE
TbREL1 conf: TbREL1 inhibition, confirmation. shares compounds with TbREL1 inh. TbREL1 RNA ligation, FRET fluorescence. inhibition, % at 9.66 µM. actives 37% (n = 390). AID 1117282;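 active = mean inhibition across replicates above a set limit taken from the earlier primary screen, cut at about 11% in these data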
Numbers stand for hits; . = inactive.

SMILES | TbREL1 inh | others
O=C(Nc1ccc(F)cc1)OCc1cn(Cc2cc(F)ccc2F)nn1 | .
CCn1c2ccccc2c2cc(NC(=O)COC(=O)c3cccc(F)c3F)ccc21 | .
COc1ccc(F)c(-c2nc(CN3CCN(C(=O)c4ccco4)CC3)c(C)o2)c1 | .
C#CCOCCOCCOCCNc1nc(N2CCN(C(=O)[C@H]([C@@H](C)CC)n3cc([C@@H](N)CC(C)C)nn3)CC2)nc(N2CCN(C(=O)[C@H]([C@@H](C)CC)n3cc([C@@H](N)CC(C)C)nn3)CC2)n1 | 11.1 | TbREL1 conf=.
Cc1cc(Nc2cc(Cl)cc(Cl)c2)cc(=O)n1-c1cc(Cl)cc(Cl)c1 | .
C[C@@H]1CCCN1c1ccc2c(c1)O[C@@H]1CCN(C1)S2(=O)=O | .
O=C(Nc1ccncc1)C1CCCN(S(=O)(=O)c2cccc3cccnc23)C1 (centres undefined) | .
CC(C)(C)Cc1c(C2CCCCC2)nc2ccc(Cl)cn12 | .
Cc1ccc(N(C(=O)Cc2c[nH]c3ccccc23)C(C(=O)NC2CCCCC2)c2ccco2)cc1 (centres undefined) | 11 | TbREL1 conf=.
CN(C)CCCNc1ncnc2sc(-c3ccccc3)cc12 | 14.0 | TbREL1 conf=.
COC(=O)N(C)C[C@H]1OCc2cn(nn2)CCCC(=O)N([C@@H](C)CO)C[C@@H]1C | .
CN(C)c1ccc(-c2nn3c(-c4ccco4)nnc3s2)cc1 | .
O=C(Nc1ccc(N2C(=O)CC(c3ccccc3)C2=O)c(Cl)c1)c1ccccn1 (centres undefined) | .
O=C(NCC1COc2ccccc2O1)c1ccc(NC(=O)C(Cl)Cl)cc1 (centres undefined) | .
COc1ccc(-c2c(C(=O)c3ccccc3)[nH]c(N)c2C(=O)c2c[nH]c3ccccc23)cc1OC | .
CCOc1ccc(-n2c(SCC(=O)Nc3cc4oc5ccccc5c4cc3OC)nnc2-c2cccc(Cl)c2)cc1 | .
Cc1ccc(NC(=O)OCCN2CCN(Cc3ccccc3)CCC2=O)cc1C | 12 | TbREL1 conf=.
O=C(/C=C/c1cccc([N+](=O)[O-])c1)Nc1cc(C(=O)O)cc(C(=O)O)c1 | .
C[C@H]1COc2cc(Br)ccc2S(=O)(=O)N1Cc1cn(CC2CCCCC2)nn1 | .
O=C(CCN1C(=O)/C(=C\c2ccccc2)SC1=S)Nc1ccc(C(=O)O)cc1 | .
CC(C)C[C@H](NC(=O)c1[nH]cnc1C(=O)N[C@@H](Cc1ccccc1)C(=O)OCc1ccccc1)C(=O)OCc1ccccc1 | .
CCC(=O)c1ccccc1OCCCN1CCC(Cc2ccccc2)CC1 | 11.3 | TbREL1 conf=11.4
c1ccc([C@H]2CNCCN2CCc2cccc3ccccc23)cc1 | .
Oc1ccc(Cl)c2cccnc12 | .
COC(=O)[C@]12C[C@H](CC(=O)N3CCC(c4ccccc4)CC3)C(=O)N(CCc3ccc(OC)c(OC)c3)C1=C[C@H](COCc1ccccc1)O[C@@H]2C | .
SMILES | TbREL1 inh | others
O=C1N/C(=N/N=C/c2ccco2)SC1Cc1ccccc1 (centres undefined) | 11.3 | TbREL1 conf=.
c1ccc(C[C@H]2CNCCN2CCCCC2CCCCC2)cc1 | .
COc1ccc2nc(C)cc(Nc3ccccc3O)c2c1 | .
CCC(=O)NC(c1cccs1)c1ccc2cccnc2c1O (centres undefined) | .
CC(=O)N1CCc2c1cccc2S(=O)(=O)NC(CC(C)C)C(=O)Nc1ccccc1C (centres undefined) | .
CCOC(=O)C(Cc1ccccc1)CP(=O)(OC)[C@@H](C)NC(=O)OCc1ccccc1 (some centres undefined) | .
COc1ccc(NS(=O)(=O)c2ccc3c(c2)[C@H]2C=CC[C@H]2[C@@H](c2ccc(C(=O)O)cc2)N3)cc1 | 15 | TbREL1 conf=17
CSc1ccccc1NC(=O)CN(C)C(C)C(=O)Nc1ccc(C#N)cc1 (centres undefined) | .
C=CCNCCOCCOc1ccc(C)cc1Br | .
O=C(Nc1nnc(SCc2cccc(F)c2)s1)c1ccco1 | 13.5 | TbREL1 conf=.
CN(C)[C@@H]1CCN(c2ccc3c(c2)OCCCN(C2CC2)S3(=O)=O)C1 | .
O=C(O)CN1C(=O)C2C3C=CC(C2C1=O)C1C(=O)N(CC(=O)O)C(=O)C31 (centres undefined) | .
O=S1(=O)CCOCC(CO)N1Cc1cccc(Br)c1 (centres undefined) | .
O=C(O)c1ccc2c(c1)C1C=CCC1C(c1ccncc1)N2 (centres undefined) | .
N#C/C(=C/c1ccccc1)C(=O)NCc1ccccc1 | .
CN(C)CCNc1ncnc2ccccc12 | .
C[C@H]1[C@H](N(Cc2cccs2)Cc2cccs2)CC[C@@]23CCCN2C(=O)CCC[C@@H]13 | .
C[C@@H]1O[C@@H](Oc2c(-c3cc(O)c(O)c(O)c3)oc3cc(O)cc(O)c3c2=O)[C@H](O)[C@H](O)[C@H]1O | 54 | TbREL1 conf=36
Cc1nc2cc(-c3ccsc3-n3c(C)ccc3C)[nH]n2c(=O)c1Cl | 27 | TbREL1 conf=.
O=C(NC1CCCC1)C1CCN(S(=O)(=O)c2cccc3cccnc23)CC1 | .
Cc1ccc(S(=O)(=O)N2CCN(CC(=O)NC(C)c3ccccc3)CC2)cc1 (centres undefined) | .
C[C@H]1C2CC(OC(=O)Nc3ccccc3C(F)(F)F)C(C2)[C@H]2CCCCN21 (some centres undefined) | .
CC(C)c1cc(C(=O)NCc2ccco2)no1 | .
CC(C)C[C@@H](CNCC(=O)[C@H](C)NC(=O)c1[nH]cnc1C(=O)N[C@@H](C)CN)NC(=O)c1nc[nH]c1C(=O)N[C@@H](Cc1ccccc1)C(=O)O | 11 | TbREL1 conf=.
O=C1C(Cc2ccccc2)S/C(=N/N=C/c2ccco2)N1c1ccccc1 (centres undefined) | .
SMILES | TbREL1 inh | others
C=CCNCCOCCOc1ccc(Cl)cc1C(C)(C)C | 16 | TbREL1 conf=19
Oc1ccc(C[C@@H]2CNCCN2CCc2cccc3ccccc23)cc1 | .
Cc1nc2cc(C(F)(F)F)ccc2n1CCNc1nc(-c2ccc([N+](=O)[O-])c(Cl)c2)cs1 | .
O=C(NCCc1c[nH]c2ccccc12)[C@H](Cc1c[nH]c2ccccc12)NC1(C(=O)NC2CCCCC2)CCCCCCC1 | .
CCOc1cc(/C=N/Nc2nc(N3CCCC3)nc(N3CCCC3)n2)ccc1O | .
COC(=O)C1=C(C)N(Cc2ccc(Br)cc2)C(=S)NC1c1cccc(OC)c1 (centres undefined) | .
CCc1ccc(NC(=O)c2cc(C(C)C)on2)cc1 | .
CCOC(=O)N1CCN(C(=O)C[C@H]2C[C@@]3(C(=O)OC)C(=C[C@H](C4CCCC4)O[C@@H]3C)N(Cc3ccc(Cl)cc3Cl)C2=O)CC1 | .
COc1ccc(C2C(C(=O)Nc3cc(OC)c(OC)c(OC)c3)CCC(=O)N2c2ccc(OC)cc2)cc1 (centres undefined) | .
CC(C)CN1C(=O)C[C@@]2(C(=O)N(C)c3ccc(NS(=O)(=O)C4CCCCC4)cc32)C1c1ccccc1 (some centres undefined) | .
COc1cc(C(=O)/C=C/c2cccnc2)c([N+](=O)[O-])cc1OC | .
CN1C(=O)c2cc(NC(=O)C3CCOCC3)ccc2OC[C@@H]2O[C@@H](CC(=O)NCc3ccccc3F)CC[C@@H]21 | .
CC(=O)C1=C(C)N(Cc2ccc(F)cc2)C(=S)NC1c1cccc(Br)c1 (centres undefined) | .
CCN=C1NC(c2ccc(C(F)(F)F)cc2)C(C(=O)OC)=C(C)N1Cc1cccc(C(F)(F)F)c1 (centres undefined) | .
C[C@@H]1CCN(C2CC2)S(=O)(=O)c2ccc(N3CCC[C@@H]3CO)cc2O1 | .
O=C1NC[C@@H](Cc2ccc(O)cc2)N(CCc2cccc3ccccc23)C1=O | .
CCc1ccc(OCCOCCN2CCN(C)CC2)cc1 | 16 | TbREL1 conf=.
O=C1c2ccccc2C(=O)N1CCOc1ccccc1 | .

Compound activity as filed in PubChem.
